# In all, about 13,000 compounds were measured (“IFI”: median about 4, highest 2% from about 17 on). This is one part of a sample in which the highest values are shown more often than they occur.
# Experiment: GSK_TCMDC: Inhibition Frequency Index (IFI). The number of non-kinase HTS assays where a compound showed > 50 % inhibition, expressed as a percentage of the number of such assays in which the compound was tested
# Type: functional
row,Compound,IFI
1,COc1c(CNCCCCCCNCc2c(OC)c(OC)c3ccccc3c2OC)c(OC)c2ccccc2c1OC,21.3%
2,C[C@H](Cc1ccc(OCCCCCCOc2ccc(C[C@@H](C)NC(=O)[C@H](O)c3cccc(Cl)c3)cc2)cc1)NC[C@H](O)c1cccc(Cl)c1,11.3%
3,COc1ccc(CCCN2C(=O)C(c3ccccc3)(c3ccccc3)N=C2N)cc1,8.65%
4,CCCCCCC1(C)N=C(N)N=C(N)C1c1ccc(Cl)c(Cl)c1 (stereo unspecified),2.78%
5,Nc1ccc2[nH]cc(C3CCN(CCC4CCN(C(=O)/C=C/c5ccc(Cl)c(Cl)c5)CC4)CC3)c2n1,8.76%
6,CC(C)c1ccc(CN2CCC(NC(=O)c3ccc(-c4cccc(Cl)c4)s3)CC2)cc1,12.1%
7,Cc1cccc(Nc2nccc(Nc3cccc(C(=O)NCCN4CCOCC4)c3)n2)c1,0%
8,COc1cc(NC(=O)Nc2ccc([N+](=O)[O-])cc2OC)c(OC)cc1Cl,1.83%
9,CCN(CC)Cc1cccc(-c2cc3c(-c4ccc(C(=O)O)c(C(C)C)c4)ccnc3[nH]2)c1OC,0%
10,[O-][s+]1nc(NCCCN(Cc2cccs2)c2ccccn2)c(NCc2ccccc2)n1 (stereo unspecified),4.83%
11,O=C(NCCCCN1CCC(c2ccc3c(c2OCCN2CCCC2=O)CCCC3)CC1)c1ccc(-c2ccc(C(F)(F)F)cc2)cc1,9.65%
12,COc1cc2nc(NCCn3cccn3)nc(NCCc3ccccc3)c2cc1OC,4.23%
13,FC(F)(F)COc1c(CCNCCCCNCCc2ccc3ccccc3c2OCC(F)(F)F)ccc2ccccc12,19.3%
14,COc1ccc2[nH]c(C(=O)Nc3ccc4[nH]c(-c5ccccc5)nc4c3)cc2c1,7.69%
15,COc1ccc2nc(NC(N)=NC(=O)Nc3ccccc3)nc(C)c2c1,0.81%
16,C=CCOC(=O)N1CCC(CNCc2cccc(-c3ccc(-c4nc5ccccc5[nH]4)s3)c2)C1 (stereo unspecified),6.73%
17,CCCCC(CCCC)CN1C(=O)C(c2ccccc2)(c2ccccc2)N=C1N,20.9%
18,CC(C)CNCc1ccc(OCc2cccc(COc3ccc(CNCC(C)C)cc3I)c2)c(I)c1,8.89%
19,COc1cc2ccccc2cc1CCNCCCCNCCc1cc2ccccc2cc1OC,14.8%
20,O=C(Nc1cccc(CN2CCCN(CCc3ccccc3)CC2)c1)c1ccc(Cl)c(Cl)c1,3.36%
21,COc1ccccc1C1CCN(C2CCC(NC(=O)c3cc4ccccc4[nH]3)CC2)CC1 (stereo unspecified),16.4%
22,Cc1nc(C)c(-c2ccc(C(F)(F)F)cc2)c(O)c1Br,0%
23,COc1c(Br)cc(Br)cc1-c1ccc(CN2CC3CCC2CC3)[nH]1,21.1%
24,O=C(Nc1ccc([N+](=O)[O-])cc1Cl)c1cc2ccccc2cc1O,12.8%
25,CCN(CCNS(C)(=O)=O)c1ccc(N)c(C)c1,7.32%
26,COc1ccc(NS(=O)(=O)c2cccc(C(=O)Nc3ccc(C(F)(F)F)cc3)c2)cc1N1CCN(CC(C)C)CC1,2.84%
